# Laboratory results published in paper PMC5540273 (PLoS ONE, 2017).
# Experiments:
# Conditions in all cases: concentration: 1 μM,replicates: in singlicate; n = 1
# [1] = test system: RIOK1
# [2] = test system: RIOK2
# [3] = test system: RIOK3
# [4] = test system: RIPK1
# [5] = test system: RIPK2
# [6] = test system: RIPK4
# [7] = test system: RIPK5
# [8] = test system: ROCK1
# [9] = test system: ROCK2
# [10] = test system: ROS1
# [11] = test system: RPS6KA4(Kin.Dom.1-N-terminal)
# [12] = test system: RPS6KA4(Kin.Dom.2-C-terminal)
# [13] = test system: RPS6KA5(Kin.Dom.1-N-terminal)
# [14] = test system: RPS6KA5(Kin.Dom.2-C-terminal)
# [15] = test system: T1, RSK1(Kin.Dom.1-N-terminal)
# T1 construct: gene RPS6KA1
# [16] = test system: T2, RSK1(Kin.Dom.2-C-terminal)
# T2 construct: gene RPS6KA1
# [17] = test system: T3, RSK2(Kin.Dom.1-N-terminal)
# T3 construct: gene RPS6KA3
# [18] = test system: T4, RSK2(Kin.Dom.2-C-terminal)
# T4 construct: gene RPS6KA3
# [19] = test system: T5, RSK3(Kin.Dom.1-N-terminal)
# T5 construct: gene RPS6KA2
# [20] = test system: T6, RSK3(Kin.Dom.2-C-terminal)
# T6 construct: gene RPS6KA2
# 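Also: KINOMEscan kinase panel screen.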
SMILES,%Inh [1],%Inh [2],%Inh [3],%Inh [4],%Inh [5],%Inh [6],%Inh [7],%Inh [8],%Inh [9],%Inh [10],%Inh [11],%Inh [12],%Inh [13],%Inh [14],%Inh [15],%Inh [16],%Inh [17],%Inh [18],%Inh [19],%Inh [20]
CN(c1ccc2c(c1)nc(NCc1ccc(F)cc1)n2C)c1ccnc(Nc2ccc(CS(C)(=O)=O)cc2)n1.Cl [GW813244],1%,21%,17%,99.8%,25%,24%,50%,0%,42%,57%,12%,0%,0%,4%,0%,32%,31%,0%,9%,28%
Cn1ccc2ncnc(Oc3ccc(NC(=O)Nc4cc(C(C)(C)C)on4)c(Cl)c3)c21,2%,29%,1%,15%,83%,12%,11%,3%,0%,46%,0%,13%,0%,6%,0%,17%,16%,1%,0%,8%
CNC(=O)c1ccccc1Nc1nc(Nc2cccc(CS(C)(=O)=O)c2)ncc1C.O=CO [GSK1520489],97.9%,89%,91.8%,21%,30%,98%,65%,89%,75%,90%,95.7%,0%,43%,0%,96.5%,43%,99.9%,12%,99%,0%
Cc1ccn2nc(-c3ccc(F)cc3)c(-c3ccncc3)c2c1.Cl [GW457859],23%,0%,23%,1%,41%,6%,0%,12%,20%,0%,0%,0%,44%,27%,0%,44%,0%,0%,0%,24%
